Measurements reported in PubChem BioAssay.
The source made the active and inactive calls. Rule as the data show it, unless noted: active = inhibition above about 42%; inactive = the rest.

system: not listed separately; test: StAR promoter reporter inhibitors, counter-screen for LRH-1 inverse agonist project, cell-based, luminescence, high throughput (AID 651611; in the data active = inhibition above about 28%); details: StAR promoter luciferase reporter counterscreen, at 3.6 µM, stronger effect = higher value

Row | SMILES | inhibition
1 | CC(=O)O[C@H]1C[C@@H]2OC3C=C(C)CCC3(C)[C@@]1(C)[C@@]21CO1 (some centres not stated) | 95.6% (active)
2 | COC1=C(C)C(=O)C2=C(C1=O)C(CO)N1C(C#N)C3CC4C(C1C2N1CCOC41)N3C (configuration not stated) | 86.5% (active)
3 | COC1C(O)C(C)OC(OC2CCC3(C)C(CCC4C3C(O)CC3(C)C(C5=CC(=O)OC5)CCC43O)C2)C1O (configuration not stated) | 97.3% (active)
4 | CC(=O)OC1C(O)C(C)OC(OC2C(OC(=O)C3CCC4C(C3)OC3(CC(OC(=O)/C=C/c5ccccc5)C(C)CO3)C43CO3)OC(C)C(O)C2OC(C)=O)C1O (configuration not stated) | 96.1% (active)
5 | CC(=O)OC1CC(OC2C(O)CC(OC3C(O)CC(OC4CCC5(C)C(CCC6C5CCC5(C)C(C7=CC(=O)OC7)CCC65O)C4)OC3C)OC2C)OC(C)C1OC1OC(CO)C(O)C(O)C1O (configuration not stated) | 94.6% (active)

biological target: Nuclear receptor subfamily 5 group A member 2 (Homo sapiens) (UniProt O00482); test: NR5A2 activity suppression in reporter cells – cell-based, luminescence, confirmation (AID 651613); details: cell-based LRH-1 luciferase reporter, inverse agonism; at 3.6 µM; stronger effect = higher value;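 also: HEK293T cells co-transfected with LRH-1 and StAR promoter luciferase reporter; 0% = vehicle wells and 100% = parental cells lacking receptor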
Sequence (O00482 whole entry, looked up): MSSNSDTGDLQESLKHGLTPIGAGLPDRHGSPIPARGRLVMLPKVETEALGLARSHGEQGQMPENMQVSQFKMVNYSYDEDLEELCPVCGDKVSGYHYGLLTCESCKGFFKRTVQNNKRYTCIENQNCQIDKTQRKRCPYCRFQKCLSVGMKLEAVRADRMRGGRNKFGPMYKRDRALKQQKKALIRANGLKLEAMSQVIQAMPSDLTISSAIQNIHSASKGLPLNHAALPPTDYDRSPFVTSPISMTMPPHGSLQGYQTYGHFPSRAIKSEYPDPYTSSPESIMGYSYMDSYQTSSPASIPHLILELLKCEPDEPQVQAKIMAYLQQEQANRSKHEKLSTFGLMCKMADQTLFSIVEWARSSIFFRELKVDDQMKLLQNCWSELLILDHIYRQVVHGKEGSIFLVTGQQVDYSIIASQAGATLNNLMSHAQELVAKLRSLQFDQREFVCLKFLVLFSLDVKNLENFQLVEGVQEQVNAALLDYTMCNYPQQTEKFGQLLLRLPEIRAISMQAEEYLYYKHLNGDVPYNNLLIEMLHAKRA

Row | SMILES | inhibition
6 | CC(=O)O[C@H]1C[C@@H]2OC3C=C(C)CCC3(C)[C@@]1(C)[C@@]21CO1 (some centres not stated) | 109% (active)
7 | COC1=C(C)C(=O)C2=C(C1=O)C(CO)N1C(C#N)C3CC4C(C1C2N1CCOC41)N3C (configuration not stated) | 106% (active)
8 | COC1C(O)C(C)OC(OC2CCC3(C)C(CCC4C3C(O)CC3(C)C(C5=CC(=O)OC5)CCC43O)C2)C1O (configuration not stated) | 110% (active)
9 | CC(=O)OC1C(O)C(C)OC(OC2C(OC(=O)C3CCC4C(C3)OC3(CC(OC(=O)/C=C/c5ccccc5)C(C)CO3)C43CO3)OC(C)C(O)C2OC(C)=O)C1O (configuration not stated) | 109% (active)
10 | C[C@@H]1C[C@@H]([C@H](O)CC2CC(=O)NC(=O)C2)C(=O)[C@@H](C)C1 | 109% (active)
11 | CC(=O)OC1CC(OC2C(O)CC(OC3C(O)CC(OC4CCC5(C)C(CCC6C5CCC5(C)C(C7=CC(=O)OC7)CCC65O)C4)OC3C)OC2C)OC(C)C1OC1OC(CO)C(O)C(O)C1O (configuration not stated) | 109% (active)

biological target: Steroidogenic factor 1 (Homo sapiens) (UniProt Q13285); test: inverse agonism at SF1 nuclear receptor – cell-based, luminescence, high throughput, counter-screen for LRH-1 inverse agonist project (AID 651614; in the data active = inhibition above about 44%;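 also: cells cotransfected with StAR promoter reporter and SF1 expression vector; 0% = vehicle on cells with receptor and 100% = vehicle on cells lacking receptor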); details: cell-based SF1 luciferase reporter, at 3.6 µM, stronger effect = higher value
Sequence (Q13285 whole entry, looked up): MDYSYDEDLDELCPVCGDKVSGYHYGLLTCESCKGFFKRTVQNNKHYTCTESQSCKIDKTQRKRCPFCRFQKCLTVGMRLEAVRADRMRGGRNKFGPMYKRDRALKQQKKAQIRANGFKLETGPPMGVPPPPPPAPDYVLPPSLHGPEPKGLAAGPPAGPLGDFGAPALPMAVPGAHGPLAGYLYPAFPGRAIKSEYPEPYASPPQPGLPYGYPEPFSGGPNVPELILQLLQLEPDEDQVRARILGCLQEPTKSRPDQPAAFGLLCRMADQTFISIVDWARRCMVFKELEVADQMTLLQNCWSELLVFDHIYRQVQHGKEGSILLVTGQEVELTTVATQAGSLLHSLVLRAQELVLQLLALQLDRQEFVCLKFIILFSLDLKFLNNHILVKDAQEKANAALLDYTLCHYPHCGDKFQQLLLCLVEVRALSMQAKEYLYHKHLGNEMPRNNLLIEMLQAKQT

Row | SMILES | inhibition
12 | CC(=O)O[C@H]1C[C@@H]2OC3C=C(C)CCC3(C)[C@@]1(C)[C@@]21CO1 (some centres not stated) | 96.8% (active)
13 | COC1=C(C)C(=O)C2=C(C1=O)C(CO)N1C(C#N)C3CC4C(C1C2N1CCOC41)N3C (configuration not stated) | 96.2% (active)
14 | COC1C(O)C(C)OC(OC2CCC3(C)C(CCC4C3C(O)CC3(C)C(C5=CC(=O)OC5)CCC43O)C2)C1O (configuration not stated) | 98.8% (active)
15 | CC(=O)OC1C(O)C(C)OC(OC2C(OC(=O)C3CCC4C(C3)OC3(CC(OC(=O)/C=C/c5ccccc5)C(C)CO3)C43CO3)OC(C)C(O)C2OC(C)=O)C1O (configuration not stated) | 97.5% (active)
16 | C[C@@H]1C[C@@H]([C@H](O)CC2CC(=O)NC(=O)C2)C(=O)[C@@H](C)C1 | 97.9% (active)
17 | CC(=O)OC1CC(OC2C(O)CC(OC3C(O)CC(OC4CCC5(C)C(CCC6C5CCC5(C)C(C7=CC(=O)OC7)CCC65O)C4)OC3C)OC2C)OC(C)C1OC1OC(CO)C(O)C(O)C1O (configuration not stated) | 96.6% (active)
